Inconclusive results are not listed. Unmarked numbers belong to inactive results. The source made the active and inactive calls. The call rests on the fitted dose curve; in most records, active means well fitted inhibition curve with a large enough effect; inconclusive means small, poorly fitted or top-dose-only effect; inactive means no such curve, though single readings can be large or run the other way.
Tested on: not listed separately
Test: qHTS for Inhibitors of the Aldehyde Dehydrogenase Family (ALDH1A2, ALDH1A3, ALDH2, ALDH3A1) (AID 2061307); further: nearly all actives have a fitted effect of over 50% in size; on Potency: test system not described further here
Conditions: ALDH inhibition qHTS; series mostly up to 50.3 µM; activity change, negative = inhibition: at the top concentration
On the % scale 0 is the no-effect control and ±100 the full control effect; potency means the concentration at half of the fitted maximal effect.

Compound	activity change, negative = inhibition	Potency
O=C1Cc2cc(S(=O)(=O)N3CCN(c4ccc(Cl)cc4)CC3)ccc2N1	-29.2%	–
Cc1ccc(CNc2ncnc3ccc(-c4ccc([C@@H](C)O)o4)cc23)o1	-21.7%	–
CC(=O)c1c(C)n(-c2cccc(Cl)c2)c2ccc(OC(=O)c3ccccc3)cc12	-4.33% [at 34.4 µM]	–
CC(=O)c1c(C)n(-c2ccc(Cl)cc2)c2ccc(OC(=O)COc3ccccc3)cc12	6.84% [at 34.4 µM]	–
CCn1cnc2c(Nc3ccc(CC(=O)N=C(N)N)cc3)nc(C#N)nc21	11.7%	–
O=C(Nc1ncc(Cc2ccc(C(F)(F)F)cc2)s1)c1ccc(-c2ccccc2[N+](=O)[O-])o1	–	12.7 µM (active)
CCN(CC)CC(=O)c1c(C)n(C)c2ccc(OC)cc12	-0.132% [at 34.4 µM]	–
Cc1cccc(C(=O)NCc2nnc3cc(-c4nc(C)no4)ccn23)c1	2.68%	–
Cc1ccc(-c2ccccc2C=O)c(C)c1	14.5% [at 99.6 µM]	–
Oc1cc2c(cc1CN1CCN(c3ncccn3)CC1)OCO2	–	7.12 µM (active)
Cc1cc(C)cc(-c2ccccc2C=O)c1	12.2%	–
Cc1ccc(S(=O)(=O)Nc2cnccc2C(=O)Nc2nc(-c3ccco3)cs2)cc1	–	7.98 µM (active)
COc1ccc(-n2c(C)c(C(C)=O)c3cc(OC(=O)COc4ccccc4)ccc32)cc1	0% [at 34.4 µM]	–
Cc1cccc(-c2ccccc2C=O)c1	4.91%	–
CN1CCN(C(=O)c2cccc(-c3ccc(CNc4ccc(N5CCN(C(=O)OC(C)(C)C)CC5)cc4)o3)c2)CC1	-10.6%	–
Cc1cc(NS(=O)(=O)c2ccc(Nc3nc(-c4ccc(C)c(C)c4)cs3)cc2)no1	–	0.896 µM (active)
O=C(NCC(=O)N1CCN(Cc2ccccc2)CC1)c1cccc(-c2ccsc2)c1	0%	–
Cc1ccc(C(=O)NCC(c2ccc3c(c2)OCO3)N2CCN(c3ccc(F)cc3)CC2)cc1 (centres undefined)	-16.7%	–
COc1ccc(-c2nc3ccccc3c(=O)n2Cc2ccccc2)cc1CNc1ccc(NC(C)=O)cc1	–	12.7 µM (active)
Cc1ccc(CNc2ncnc3ccc(-c4oc(-c5ccccc5)nc4C)cc23)o1	-17.7%	–
CC(=O)c1c(C)n(-c2cccc(C)c2)c2ccc(OC(=O)COc3ccccc3)cc12	27.1% [at 34.4 µM]	–
CCOC(=O)c1c(C)n(-c2ccccc2)c2ccc(OC(=O)c3ccccc3)cc12	-2.52% [at 34.4 µM]	–
C[C@@H](CO)Nc1cc2c(cc1[S+](=O)([O-])Nc1ccc(Cl)c(Cl)c1)CCC(=O)N2	-19.2%	–
CCOC(=O)c1c(C)n(-c2ccc(OC)cc2)c2ccc(OC(=O)COc3ccccc3)cc12	15.8% [at 34.4 µM]	–

Molecular target: Retinaldehyde dehydrogenase 3 (Homo sapiens) (UniProt P47895)
Test: qHTS for Inhibitors of the Aldehyde Dehydrogenase Family (ALDH1A3) Confirmatory screens (AID 2061311); further: nearly all actives have a fitted effect of over 60% in size
Conditions: ALDH inhibition qHTS; series mostly up to 46 µM; activity change, negative = inhibition: at the top concentration

Compound	activity change, negative = inhibition	Potency	outcome
Cc1cc(NC(=O)Nc2nnc(-c3ccncc3)s2)ccc1Br	2.06%	–	–
Nc1cc(S(=O)(=O)N2CCN(S(=O)(=O)c3ccc4c(c3)OCCO4)CC2)ccn1	-14.1% [at 0.022 µM]	–	–
N#CNC(=O)c1ccc(-n2cccc2/C=C2\NC(=O)N(CC(=O)Nc3ccc(F)cc3)C2=O)cc1	-19.3%	–	–
CC(=O)N1CCN(c2ccc(NCc3ccco3)cc2)CC1	–	10.1 µM (active)	–
COc1cc(O)c(C(CC(=O)N2C[C@H](C)C[C@H](C)C2)c2ccc3c(c2)OCO3)c(OC)c1 (some centres undefined)	-24.8% [at 85.7 µM]	–	–
N#Cc1ccc(-c2ccc(CNc3ccc(N4CCOCC4)cc3)cn2)cc1	–	12.7 µM (active)	–
CN(C)c1ccc(-c2csc(N3CCC(C(N)=O)CC3)n2)cc1	–	12.7 µM (active)	–
CC(=O)Nc1cccc(OCc2cccc(C3Nc4ccccc4C(=O)N3Cc3ccco3)c2)c1 (centres undefined)	–	10 µM (active)	–
COc1ccc(Cl)cc1C(=O)NCc1nnc2cc(-c3nc(C)no3)ccn12	-7.9%	–	–
O=C(CCC1CCCN(S(=O)(=O)c2ccccc2F)C1)NCCCN1CCOCC1 (centres undefined)	–	–	inactive
COc1ccc2c(c1)c(C(=O)CN(C)C)c(C)n2C	1.06%	–	–
COc1cccc(-c2cccc(C(=O)N3CCN(C(=O)c4ccc(C)cc4)CC3)c2)c1	1.03%	–	–
Cc1ccsc1CN(C)c1ncnc2ccc(-c3oc(-c4ccccc4)nc3C)cc12	–	14.1 µM (active)	–
Cc1cc(C)cc(-c2ccc(C=O)cc2)c1	40.8% [at 85.7 µM]	–	–
COc1ccc(-n2c(C)c(C(C)=O)c3cc(OC(=O)c4ccc(C)cc4)ccc32)cc1	-1.16%	–	–
CC(=O)N1CCN(c2ccc(NCc3ccc(Br)o3)cc2)CC1	–	17.9 µM (active)	–
O=C1Cc2cc(S(=O)(=O)N3CCN(c4ccc(Cl)cc4)CC3)ccc2N1	–	–	inactive [at 85.7 µM]
Cc1ccc(CNc2ncnc3ccc(-c4ccc([C@@H](C)O)o4)cc23)o1	–	12.7 µM (active)	–
CC(=O)c1c(C)n(-c2cccc(Cl)c2)c2ccc(OC(=O)c3ccccc3)cc12	2.24%	–	–
CC(=O)c1c(C)n(-c2ccc(Cl)cc2)c2ccc(OC(=O)COc3ccccc3)cc12	0.437%	–	–

Compound	activity change, negative = inhibition	Potency	outcome
CCn1cnc2c(Nc3ccc(CC(=O)N=C(N)N)cc3)nc(C#N)nc21	-14.1%	–	–
O=C(Nc1ncc(Cc2ccc(C(F)(F)F)cc2)s1)c1ccc(-c2ccccc2[N+](=O)[O-])o1	–	11.3 µM (active)	–
CCN(CC)CC(=O)c1c(C)n(C)c2ccc(OC)cc12	6.17%	–	–
Cc1cccc(C(=O)NCc2nnc3cc(-c4nc(C)no4)ccn23)c1	-8.31%	–	–
Cc1ccc(-c2ccccc2C=O)c(C)c1	6.68% [at 99.6 µM]	–	–
Oc1cc2c(cc1CN1CCN(c3ncccn3)CC1)OCO2	–	10.1 µM (active)	–
Cc1cc(C)cc(-c2ccccc2C=O)c1	5.54% [at 85.7 µM]	–	–
Cc1ccc(S(=O)(=O)Nc2cnccc2C(=O)Nc2nc(-c3ccco3)cs2)cc1	–	7.12 µM (active)	–
COc1ccc(-n2c(C)c(C(C)=O)c3cc(OC(=O)COc4ccccc4)ccc32)cc1	5.52%	–	–
Cc1cccc(-c2ccccc2C=O)c1	9.73% [at 85.7 µM]	–	–
CN1CCN(C(=O)c2cccc(-c3ccc(CNc4ccc(N5CCN(C(=O)OC(C)(C)C)CC5)cc4)o3)c2)CC1	–	–	inactive
Cc1cc(NS(=O)(=O)c2ccc(Nc3nc(-c4ccc(C)c(C)c4)cs3)cc2)no1	-16%	–	–
O=C(NCC(=O)N1CCN(Cc2ccccc2)CC1)c1cccc(-c2ccsc2)c1	0.41%	–	–
Cc1ccc(C(=O)NCC(c2ccc3c(c2)OCO3)N2CCN(c3ccc(F)cc3)CC2)cc1 (centres undefined)	4.67%	–	–
COc1ccc(-c2nc3ccccc3c(=O)n2Cc2ccccc2)cc1CNc1ccc(NC(C)=O)cc1	–	11.3 µM (active)	–
Cc1ccc(CNc2ncnc3ccc(-c4oc(-c5ccccc5)nc4C)cc23)o1	–	22.5 µM (active)	–
CC(=O)c1c(C)n(-c2cccc(C)c2)c2ccc(OC(=O)COc3ccccc3)cc12	-2.83%	–	–
CCOC(=O)c1c(C)n(-c2ccccc2)c2ccc(OC(=O)c3ccccc3)cc12	5.81%	–	–
C[C@@H](CO)Nc1cc2c(cc1[S+](=O)([O-])Nc1ccc(Cl)c(Cl)c1)CCC(=O)N2	-14.6%	–	–
CCOC(=O)c1c(C)n(-c2ccc(OC)cc2)c2ccc(OC(=O)COc3ccccc3)cc12	8.76%	–	–

Reference: PubChem BioAssay (NCATS)
